Experimental data: PubChem BioAssay (Tox21)
“And” between values parts separate entries of the source, which are not always exact repeats. Identical values can stand only once. Inconclusive results are not listed. A call without a number means that no potency is given here. Some compounds were tested as several samples or in several runs, with calls that do not always agree. The source made the active and inactive calls. Unless noted, calls come from the whole dose curve; as a rule, active = well fitted curve in the direction sought with a large enough effect in the repeat runs; inconclusive = weak or mixed curves; inactive = no such curve, though single readings can be large; an effect the other way counts as inactive or inconclusive.

Assays:
[1] = qHTS assay to identify small molecule agonists of the estrogen receptor alpha (ER-alpha) signaling pathway in the presence of an antagonist - cell viability counter screen (AID 1259386);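 note: series mostly up to about 92 µM; cells exposed to compounds for 22 h at 37 °C before the viability read; nearly all actives have a fitted effect of over 30% in size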
How it was run: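 The test measures whether compounds kill ER-alpha reporter cells (VM7Luc4E2) under antagonist co-treatment (ICI-182,780, 10.0nM). Fluorescence from CellTiter-Fluor is read after a 22hr exposure.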

[2] = molecular target: Progesterone receptor (Homo sapiens) (UniProt P06401); experiment: qHTS assay to identify small molecule agonists of the progesterone receptor (PR) signaling pathway (AID 1346784; calls by dose curve; note: nearly all actives have a fitted effect of over 30% in size)
How it was run: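 Reporter assay, GripTite PR-UAS-bla HEK 293T cells: 16 hr exposure to DMSO-dissolved compounds at 37C, 5% CO2, in steroid-depleted (2% charcoal-stripped FBS) medium; beta-lactamase measured by FRET fluorescence.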

[3] = molecular target: Progesterone receptor (Homo sapiens) (UniProt P06401); experiment: qHTS assay to identify small molecule antagonists of the progesterone receptor (PR) signaling pathway (AID 1346795; active = well fitted inhibition curve with a large enough effect in the signal ratio in the repeat runs, not every such curve was filed as active; the % refers to the signal ratio; note: potency is the fitted concentration of half-maximal effect)
How it was run: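 Stimulus R5020 at 1 nM final; cells HEK293T PR-UAS-bla; medium with 2% charcoal-stripped FBS; compound exposure 16 hr at 37C, 5% CO2; detection by FRET beta-lactamase substrate, 2 hr, room temperature.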

[4] = qHTS assay to identify small molecule antagonists of the progesterone receptor (PR) signaling pathway - cell viability counter screen (AID 1346798); note: series mostly up to about 92 µM; nearly all actives have a fitted effect of over 50% in size
How it was run: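 In the same plates used for the beta-lactamase readout, cell viability of compound- and R5020-treated PR-UAS-bla HEK293T cells (16 hr, 37C) was assessed by CellTiter-Glo luminescence.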

[5] = qHTS assay to identify small molecule agonists of the progesterone receptor (PR) signaling pathway - cell viability counter screen (AID 1346799; calls by dose curve; note: nearly all actives have a fitted effect of over 45% in size)
How it was run: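 Multiplexed viability read: CellTiter-Glo luminescence, 30 min RT, following LiveBLAzer FRET measurement on PR-UAS-bla HEK293T cells exposed to compounds 16 hr.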

[6] = qHTS assay to identify small molecule antagonists of the TGF-beta/Smad signaling pathway - cell viability counter screen (AID 1346824); note: nearly all actives have a fitted effect of over 50% in size
How it was run: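 Cytotoxicity counter-screen run in the same wells as the beta-lactamase Smad reporter read: CellTiter-Glo luminescence after 30 min at room temperature. HEK 293T SBE-bla cells had 5 hr compound exposure at 37 C with TGF-beta1 (0.25 ng/mL stock).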

[7] = qHTS assay to identify small molecule agonists of the TGF-beta/Smad signaling pathway - cell viability counter screen (AID 1346829); note: top concentration of the series differs between compounds; nearly all actives have a fitted effect of over 45% in size
How it was run: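 Same-well cytotoxicity: CellTiter-Glo added after the 2 hr room-temperature beta-lactamase substrate step, luminescence measured 30 min later; cells had 5 hr of compound at 37 C.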

[8] = qHTS assay to identify small molecule agonists of the TGF-beta/Smad signaling pathway (AID 1346859; active = well fitted activation curve with a large enough effect in the signal ratio in the repeat runs, not every such curve was filed as active; the % refers to the signal ratio; note: series mostly up to about 77 µM)
How it was run: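 Screening used HEK 293T SBE-bla cells at 4,000/well. Test agents: 5 hr, 37 C. Detection: FRET substrate, 2 hr RT, then excitation 405 nm with emissions at 460 and 530 nm.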

[9] = molecular target: Thyrotropin-releasing hormone receptor (Homo sapiens) (UniProt P34981); experiment: qHTS assay to identify small molecule antagonists of the thyrotropin-releasing hormone receptor (TRHR) signaling pathway (AID 1346877; active = well fitted inhibition curve with a large enough effect in the repeat runs, not every such curve was filed as active; note: potency is the fitted concentration of half-maximal effect)
How it was run: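 Overnight-plated (18 h, 37 °C) HEK293 cells expressing TRHR were dye-loaded 2 h, treated with compound, then stimulated with TRH at 1 nM final. Fluorescence intensity was captured every second for 3 min.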

[10] = molecular target: Thyrotropin-releasing hormone receptor (Homo sapiens) (UniProt P34981); experiment: qHTS assay to identify small molecule agonists of the thyrotropin-releasing hormone receptor (TRHR) signaling pathway (AID 1346891; calls by dose curve; note: potency is the fitted concentration of half-maximal effect; for activation: series mostly up to about 58 µM)
How it was run: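 Readout was intracellular calcium fluorescence in TRHR-Hek293 cells. Cells were incubated 18 h, dye-loaded 2 h at 37 °C, and treated with compound in agonist mode.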

[11] = Human pregnane X receptor (PXR) small molecule agonists, qHTS cell viability counter screen (AID 1346977); note: nearly all actives have a fitted effect of over 50% in size
How it was run: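 In each well, the PXR reporter HepG2 line was checked for viability: CellTiter-Fluor reagent added 23hr post-dosing, fluorescence read after 1hr incubation at 37C.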

[12] = Caspase-3/7 induction in HepG2 cells by small molecules, qHTS assay (AID 1346978); note: nearly all actives have a fitted effect of over 15% in size
How it was run: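 Caspase-3/7 induction was measured by Caspase-Glo 3/7 luminescence (30 min, room temperature) after a 17 hr compound exposure of wild-type HepG2 cells seeded at 2,000 per well and pre-incubated 5 hr.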

[13] = Caspase-3/7 induction in CHO-K1 cells by small molecules, qHTS cell viability counter screen (AID 1346979); note: nearly all actives have a fitted effect of over 35% in size; note: potency is the fitted concentration of half-maximal effect
How it was run: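 Following a 5hr settling period, CHO-K1 cells at 1,500 per well received DMSO-dissolved compounds. Cell viability was quantified 16hr later by CellTiter-Fluor fluorescence, measured after 1hr with reagent at 37C.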

[14] = Caspase-3/7 induction in CHO-K1 cells by small molecules, qHTS assay (AID 1346980); note: nearly all actives have a fitted effect of over 15% in size
How it was run: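 Luminescent Caspase-Glo 3/7 read (30min, room temperature) quantified apoptosis induction. Cells were wild-type CHO-K1, treated with compound for 17hr at 37 C and 5% CO2.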

[15] = molecular target: Nuclear receptor subfamily 1 group I member 2 (Homo sapiens) (UniProt O75469); experiment: Human pregnane X receptor (PXR) small molecule agonists, qHTS assay (AID 1346982); note: nearly all actives have a fitted effect of over 35% in size; note: potency is the fitted concentration of half-maximal effect
How it was run: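 Stable HepG2 line reporting PXR-mediated CYP3A4 expression via luciferase. Treatment: 24 hr with compounds in DMSO at 37 C. Detection: ONE-Glo luminescence.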

[16] = molecular target: Acetylcholinesterase (Homo sapiens) (UniProt P22303); experiment: Acetylcholinesterase (AChE) small molecule antagonists: colormetric cell-based qHTS assay (AID 1347395; calls by dose curve; note: nearly all actives have a fitted effect of over 30% in size; note: potency is the fitted concentration of half-maximal effect)
How it was run: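 After overnight attachment at 37 C, SH-SY5Y cells get 30 min compound exposure; detection cocktail (acetylthiocholine, DTNB) then incubates 90 min at 37 C, and absorbance reflects AChE-generated thiocholine.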

[17] = Caspase-3/7 induction in HepG2 cells by small molecules, qHTS cell viability counter screen (AID 1346981); note: series mostly up to about 92 µM; nearly all actives have a fitted effect of over 30% in size
How it was run: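 Treatment of HepG2 cells with DMSO-delivered compounds ran 16 hr at 37 C following a 5-hr pre-incubation of 2,000 cells/well. CellTiter-Fluor fluorescence, read after 1 hr, served as the viability measure in a qHTS format.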

[18] = molecular target: Nuclear receptor subfamily 1 group I member 2 (Rattus norvegicus) (UniProt Q9R1A7); experiment: Rat pregnane X receptor (rPXR) activation by small molecules, qHTS assay (AID 1346983); details: rPXR luciferase reporter cells, One-Glo luminescence, 24 h; stronger effect = higher value; note: nearly all actives have a fitted effect of over 20% in size
How it was run: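 Luminescent readout (One-Glo luciferase, 30 min room temperature) followed 24 hr compound treatment at 37 C of rPXR cells plated 2,000 per well and preincubated 5hr; qHTS format with compounds delivered in DMSO.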

[19] = molecular target: Nuclear receptor subfamily 1 group I member 2 (Homo sapiens) (UniProt O75469); experiment: CYP3A4 induction through human pregnane X receptor (PXR) by small molecules, qHTS assay (AID 1346984); note: nearly all actives have a fitted effect of over 40% in size
How it was run: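 After 24 h at 37C with compound, DPX-2 cells (HepG2, co-transfected PXR response element and CYP3A4 promoter-luciferase) got 3uM final P450-Glo Luciferin-IPA for 3 h; One-Glo luminescence followed.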

[20] = molecular target: Nuclear receptor subfamily 1 group I member 2 (Homo sapiens) (UniProt O75469); experiment: Human pregnane X receptor (PXR) activation by small molecules, qHTS assay (AID 1346985); note: nearly all actives have a fitted effect of over 40% in size
How it was run: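 DPX-2 cells (HepG2 co-transfected with a PXR response element and a CYP3A4-promoter luciferase construct) were seeded at 2,000 per well, rested 5 hr at 37C, then exposed to DMSO-dissolved compounds for 24 hr. Activation was read as luciferase luminescence.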

Sequence of Acetylcholinesterase (Homo sapiens) (P22303 whole entry, looked up): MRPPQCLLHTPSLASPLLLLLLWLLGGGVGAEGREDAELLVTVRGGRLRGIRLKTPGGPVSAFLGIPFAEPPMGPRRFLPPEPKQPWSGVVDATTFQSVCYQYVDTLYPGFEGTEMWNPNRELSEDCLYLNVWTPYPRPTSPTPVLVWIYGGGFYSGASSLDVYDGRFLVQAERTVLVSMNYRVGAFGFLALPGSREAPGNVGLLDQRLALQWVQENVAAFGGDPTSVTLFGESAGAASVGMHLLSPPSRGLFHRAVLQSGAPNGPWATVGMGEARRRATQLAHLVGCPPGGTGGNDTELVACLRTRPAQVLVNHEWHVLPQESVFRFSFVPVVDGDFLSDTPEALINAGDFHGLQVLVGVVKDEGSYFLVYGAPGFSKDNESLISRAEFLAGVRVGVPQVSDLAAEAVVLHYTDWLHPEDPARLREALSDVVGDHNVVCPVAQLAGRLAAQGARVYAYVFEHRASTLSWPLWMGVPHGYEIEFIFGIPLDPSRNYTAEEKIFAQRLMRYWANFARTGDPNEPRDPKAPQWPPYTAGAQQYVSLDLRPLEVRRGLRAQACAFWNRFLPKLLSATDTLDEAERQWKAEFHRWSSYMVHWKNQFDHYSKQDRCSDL
Sequence of Progesterone receptor (Homo sapiens) (P06401 whole entry, looked up): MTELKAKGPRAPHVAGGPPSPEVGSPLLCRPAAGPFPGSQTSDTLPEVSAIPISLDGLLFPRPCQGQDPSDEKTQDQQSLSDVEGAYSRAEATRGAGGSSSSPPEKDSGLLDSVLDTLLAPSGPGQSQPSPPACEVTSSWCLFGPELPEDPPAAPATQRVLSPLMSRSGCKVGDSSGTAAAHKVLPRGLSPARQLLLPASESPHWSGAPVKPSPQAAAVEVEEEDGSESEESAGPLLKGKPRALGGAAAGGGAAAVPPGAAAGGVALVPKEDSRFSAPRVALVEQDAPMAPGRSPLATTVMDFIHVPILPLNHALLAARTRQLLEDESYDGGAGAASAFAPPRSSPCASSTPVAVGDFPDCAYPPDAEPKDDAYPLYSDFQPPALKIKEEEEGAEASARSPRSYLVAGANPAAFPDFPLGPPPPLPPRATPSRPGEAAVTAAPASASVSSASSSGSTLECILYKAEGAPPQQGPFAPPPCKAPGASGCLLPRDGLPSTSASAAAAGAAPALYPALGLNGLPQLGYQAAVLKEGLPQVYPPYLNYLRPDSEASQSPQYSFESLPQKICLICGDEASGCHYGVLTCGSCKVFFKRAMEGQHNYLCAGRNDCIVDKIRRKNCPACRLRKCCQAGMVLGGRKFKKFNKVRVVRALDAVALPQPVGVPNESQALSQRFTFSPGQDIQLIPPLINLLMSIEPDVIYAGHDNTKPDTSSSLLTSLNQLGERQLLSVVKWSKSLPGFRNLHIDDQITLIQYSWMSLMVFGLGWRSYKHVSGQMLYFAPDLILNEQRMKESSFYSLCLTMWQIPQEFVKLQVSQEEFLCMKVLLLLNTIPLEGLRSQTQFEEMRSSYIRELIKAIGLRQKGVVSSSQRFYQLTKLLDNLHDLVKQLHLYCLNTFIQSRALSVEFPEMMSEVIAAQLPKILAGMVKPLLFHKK
Sequence of Nuclear receptor subfamily 1 group I member 2 (Rattus norvegicus) (Q9R1A7 whole entry, looked up): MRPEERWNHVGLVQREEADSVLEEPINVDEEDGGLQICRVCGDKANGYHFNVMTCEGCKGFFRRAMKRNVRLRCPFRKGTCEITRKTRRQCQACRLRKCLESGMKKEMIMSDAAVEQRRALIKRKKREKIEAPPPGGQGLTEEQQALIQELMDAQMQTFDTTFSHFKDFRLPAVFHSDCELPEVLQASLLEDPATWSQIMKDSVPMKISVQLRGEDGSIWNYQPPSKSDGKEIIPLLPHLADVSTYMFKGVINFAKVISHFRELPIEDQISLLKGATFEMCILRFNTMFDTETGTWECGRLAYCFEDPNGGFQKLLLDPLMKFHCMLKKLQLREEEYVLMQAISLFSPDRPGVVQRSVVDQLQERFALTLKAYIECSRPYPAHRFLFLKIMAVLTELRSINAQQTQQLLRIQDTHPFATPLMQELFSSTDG
Sequence of Nuclear receptor subfamily 1 group I member 2 (Homo sapiens) (O75469 whole entry, looked up): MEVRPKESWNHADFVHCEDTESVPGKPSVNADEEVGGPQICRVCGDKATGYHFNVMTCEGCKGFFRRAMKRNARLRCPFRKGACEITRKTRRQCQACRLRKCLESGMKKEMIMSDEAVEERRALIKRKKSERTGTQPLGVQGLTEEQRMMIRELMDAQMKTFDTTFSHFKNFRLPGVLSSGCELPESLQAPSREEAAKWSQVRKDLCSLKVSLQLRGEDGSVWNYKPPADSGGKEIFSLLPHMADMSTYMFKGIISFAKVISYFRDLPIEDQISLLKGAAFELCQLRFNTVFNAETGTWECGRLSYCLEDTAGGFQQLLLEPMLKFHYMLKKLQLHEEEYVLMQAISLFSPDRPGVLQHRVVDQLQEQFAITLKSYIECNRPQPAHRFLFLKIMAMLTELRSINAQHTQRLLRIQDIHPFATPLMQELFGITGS
Sequence of Thyrotropin-releasing hormone receptor (Homo sapiens) (P34981 whole entry, looked up): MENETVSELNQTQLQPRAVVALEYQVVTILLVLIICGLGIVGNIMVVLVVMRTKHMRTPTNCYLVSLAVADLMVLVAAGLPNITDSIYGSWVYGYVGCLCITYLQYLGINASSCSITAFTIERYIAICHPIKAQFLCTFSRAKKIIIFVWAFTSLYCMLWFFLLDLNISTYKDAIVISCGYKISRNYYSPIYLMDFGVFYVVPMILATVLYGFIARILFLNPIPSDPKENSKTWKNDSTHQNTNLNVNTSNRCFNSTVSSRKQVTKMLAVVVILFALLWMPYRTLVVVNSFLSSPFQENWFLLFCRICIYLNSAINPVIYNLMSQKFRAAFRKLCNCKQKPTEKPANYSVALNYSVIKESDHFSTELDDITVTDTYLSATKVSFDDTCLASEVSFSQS

Row | SMILES | Potency [1] | Potency [2] | Potency [3] | Potency [4] | Potency [5] | Potency [6] | Potency [7] | outcome [8] | Potency [9] | Potency [10] | Potency [11] | Potency [12] | Potency [13] | Potency [14] | Potency [15] | Potency [16] | Potency [17] | max activation [18] | outcome [19] | outcome [20]
1 | ClC1C(Cl)C(Cl)C(Cl)C(Cl)C1Cl (stereo not drawn) | inactive | inactive | inactive | inactive | inactive | inactive | inactive | inactive | inactive | inactive | inactive | inactive | inactive | inactive | – | – | – | – | – | –
2 | COC(=O)c1sccc1S(=O)(=O)NC(=O)Nc1nc(C)nc(OC)n1 | inactive | inactive | inactive | inactive | inactive | inactive | inactive | inactive | inactive | inactive | inactive | inactive | inactive | – | inactive | inactive | – | – | – | –
3 | CCN(CC)C(=O)/C(Cl)=C(\C)OP(=O)(OC)OC | inactive | inactive | inactive | inactive | inactive | inactive | inactive | inactive | – | inactive | inactive | inactive | inactive | inactive | inactive and 54.5 µM (active) | – | inactive | 5.74% (inactive) | inactive | –
4 | CC(O)CCO (stereo not drawn) | inactive | inactive | inactive | inactive | inactive | inactive | inactive | inactive | inactive | inactive | inactive | inactive | inactive | – | inactive | inactive | inactive | – | – | –
5 | CCCCCCCCOC(=O)c1ccccc1C(=O)OCCCCCCCC | inactive | inactive | inactive | inactive | inactive | inactive | inactive | inactive | inactive | inactive | inactive | inactive | inactive | inactive | 68.4 µM (active) and inactive | inactive | inactive | -0.303% (inactive) | inactive | inactive
6 | CC(C)(c1cc(Cl)c(O)c(Cl)c1)c1cc(Cl)c(O)c(Cl)c1 | inactive | inactive | 7.7 µM (active) | inactive | inactive | inactive | inactive | inactive | 30.1 µM (active) | 34.7 µM (active) | inactive | inactive | – | inactive | 54.5 µM (active) and 43.3 µM (active) | inactive | – | – | – | –
7 | C=CC(=O)OCCO | inactive | inactive | inactive | inactive | inactive | inactive | inactive | inactive | inactive | inactive | inactive | inactive | 55.3 µM (active) | inactive | inactive | inactive | inactive | – | – | –
8 | Oc1c(Cl)c(Cl)c(Cl)c(Cl)c1Cl | inactive | inactive | 59.9 µM (active) and 48.6 µM (active) | inactive | – | inactive | inactive | inactive | inactive | inactive | – | inactive | inactive | inactive | 59.9 µM (active) and 54.5 µM (active) | inactive | – | – | – | –
9 | NNC(=S)NN | inactive | inactive | 62.8 µM (active) and 54.5 µM (active) | inactive | inactive | inactive | inactive | inactive | – | inactive | inactive | inactive | – | – | inactive | inactive | – | – | – | –
10 | O=C1C=CC(=O)C=C1 | inactive | inactive | inactive | inactive | inactive | inactive | inactive | inactive | – | inactive | inactive | inactive | inactive | – | inactive | inactive | inactive | – | – | –
11 | COc1ccc(C(CN(C)C)C2(O)CCCCC2)cc1 (stereo not drawn) | inactive | inactive | inactive | inactive | inactive | inactive | inactive | inactive | – | – | inactive | inactive | inactive | – | inactive | – | inactive | -0.342% (inactive) | inactive | inactive
12 | O=C(O)CC[N+](=O)[O-] | inactive | inactive | inactive | inactive | inactive | inactive | inactive | inactive | – | – | inactive | inactive | inactive | inactive | inactive | inactive and 8.94 µM (active) | inactive | – | – | –
13 | N[C@@H](Cc1ccc(N(CCCl)CCCl)cc1)C(=O)O | inactive | inactive | inactive | inactive | inactive | – | inactive | inactive | inactive | inactive | inactive | – | 29.4 µM (active) and 26.6 µM (active) | inactive | – | – | – | -1.77% (inactive) | – | –
14 | O=[N+]([O-])c1c(Cl)c(Cl)c(Cl)c(Cl)c1Cl | inactive | inactive | inactive | inactive | inactive | inactive | inactive | – | – | inactive | inactive | inactive | inactive | – | inactive | 39.8 µM (active) and 31.7 µM (active) | inactive | – | – | –
15 | Nc1cccnc1 | inactive | inactive | inactive | inactive | inactive | inactive | inactive | inactive | – | inactive | inactive | inactive | inactive | – | inactive | inactive | – | – | – | –
16 | Cc1cc(Cl)ccc1OCCCC(=O)O | inactive | inactive | inactive | inactive | inactive | inactive | inactive | – | – | inactive | inactive | inactive | inactive | inactive | inactive | inactive | inactive | – | – | –
17 | C=CCN(CC=C)C(=O)C(Cl)Cl | inactive | inactive | inactive | inactive | inactive | – | inactive | inactive | – | inactive | inactive | inactive | inactive | inactive | inactive | inactive | inactive | – | – | –
